122 compounds from PubChem BioAssay AID492952 (Southern Research Specialized Biocontainment Screening …, 2010) can be followed below.

The whole screen tested about 2,300 compounds, of which about 1,500 (65%) were called active. How the calls were made is not given here. The set was probably picked from earlier hits. This is one part of the list. Measured potencies and affinities stand elsewhere.

A short description of this assay: replicating M. tuberculosis growth inhibition, dose response, non-replicating M. tuberculosis project, H37Rv (AID 492952).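 Further: Mycobacterium tuberculosis grown in culture; growth inhibition read after a week of incubation.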 The settings on record: series mostly up to 50 µM.
Regarding `CCN(CC)c1ccc(NC2CC(=O)N(CCc3ccc(OC)cc3)C2=O)cc1` (configuration not stated), the compound was classed as inactive. Then `CC(C)(C)c1csc(NC(=O)c2ccccc2O)n1`, with “inactive”; and `O=C(NCc1ccc2c(c1)OCO2)c1ccc(Cl)s1`, with “inactive”. Then `CCCNC(=O)N1CCC(c2ccc3c(c2)OCO3)CC1`, with “inactive”; and `O=C(CN1CCN(c2ccccc2O)CC1)Nc1ccc2c(c1)CCC2`, with “inactive”. The same measure for `Cc1ccc(NC(=O)COc2ccc3c(c2)CCC3)nc1`: “inactive”; for `O=C1C=CC(=O)N1N(c1ccccc1)c1ccccc1`: “inactive”. For the compound `COc1ccc(C(=O)NNC2=C(C(=O)C(F)(F)F)CCC2)cc1`, the result was inactive. Turning to `CC1C/C(=N/N2C(=O)CSC2=S)CC(C)(C)C1` (configuration not stated), the outcome was inactive.

In the case of `O=C1CC(N2CCN(c3ccc(F)cc3)CC2)C(=O)N1Cc1ccccc1` (configuration not stated), the outcome was inactive. Then `Fc1ccc(N2CCN(Cc3nnc(-c4ccccc4)o3)CC2)cc1`, with “inactive”; and `O=C(CN1CCN(c2ccc([N+](=O)[O-])cc2)CC1)Nc1ccccn1`, with “inactive”. Then `O=C1CCCC(O)=C1C=Nc1ccc2c(c1)oc1ccccc12`, with “inactive”. Then `C/C(=N\NC(=O)c1nn(C)cc1Cl)c1ccncc1`, with “inactive”; and `CCOC(=O)c1ccc(N=CC2=C(O)CC(C)(C)CC2=O)cc1`, with “inactive”; and `O=C(Nc1ccc(Cl)cc1)C1CCCC1`, with “inactive”. As to `CSc1nc(=S)cc(C)[nH]1`, the result was inactive. The same measure for `CCOC(=O)Cn1cc(C#N)c2ccccc21`: “inactive”; for `CSc1nnc(Cc2ccc3c(c2)OCO3)o1`: “inactive”; for `CC(C)c1ccc(OCC(=O)NC2=NCCS2)cc1`: “inactive”. Then `O=S(=O)(Nc1nccs1)c1ccc(NCc2cc(Br)cc(Br)c2O)cc1`, with “inactive”; and `COc1cc(C=O)ccc1OCCOCCOc1ccc(Cl)cc1`, with “inactive”; and `Cc1cccnc1NC(=O)C1COc2ccccc2O1` (configuration not stated), with “inactive”. Then `CC(=O)c1cccc(NC(=O)C2COc3ccccc3O2)c1` (configuration not stated), with “inactive”; and `CCc1ccccc1NC(=O)C1COc2ccccc2O1` (configuration not stated), with “inactive”.

For the compound `Cc1ccccc1NC(=O)C1COc2ccccc2O1` (configuration not stated), the compound was classed as inactive.

As to `COc1ccc(NC(=O)C2COc3ccccc3O2)cc1` (configuration not stated), the call was inactive. For the compound `CCN(CC)C(=O)c1sc2nc(-c3ccccc3)ccc2c1N`, the result was inactive.

Regarding `O=C(COC(=O)c1ccccc1)NCc1cccs1`, the outcome was inactive. Then `C=CCn1c(O)c(C(C)=Nc2ccc(C(=O)OCC)cc2)c(=O)[nH]c1=O`, with “inactive”. As for `Cc1cc(C)c2c(=O)n(CC(=O)Nc3cccc(Cl)c3C)sc2n1`, the result was inactive.

Turning to `CC1CCc2c(sc3nc(CSc4ncn[nH]4)[nH]c(=O)c23)C1` (configuration not stated), the call was inactive.

Take `Cc1ccc(CC(=O)Nc2ccc(Cl)cn2)cc1`: the compound was called inactive. As for `Cc1ccc(NC(=O)CN(C)CC(=O)Nc2ccc(F)c(Cl)c2)cc1`, the compound was classed as inactive. Consider `COc1ccc(N2C(=O)CC(Sc3nc4ccccc4s3)C2=O)cc1OC` (configuration not stated), for which the compound was called inactive. On to `Cc1nc2ccc(NC(=O)COc3cccc(F)c3)cc2s1`, for which the compound was classed as inactive. As for `N#Cc1cc(N)ccc1-n1cccc1`, the outcome was inactive. The same measure for `CCN1C(=O)CC(N2CCC(c3nc4ccccc4[nH]3)CC2)C1=O` (configuration not stated): “inactive”; for `CC(C)(C)NCc1cc(Br)ccc1OCc1cccs1`: “inactive”; for `CCCCOC(=O)c1ccc(OC(=O)c2cccnc2)cc1`: “inactive”. Then `CC(C)CN1C(=O)/C(=C(/C#N)C(=O)NC2CCCCC2)c2ccccc21`, with “inactive”. Then `COc1cccc2sc(Nc3nnc(-c4cccs4)o3)nc12`, with “inactive”. Turning to `CC1(c2nnc(-c3ccc(F)cc3)o2)CC(c2cccc(Cl)c2)=NO1` (configuration not stated), the compound was classed as inactive. Take `CC(C)(C)c1ccc2c(c1)OC(C(=O)N/N=C\c1ccccn1)CO2` (configuration not stated): the result was inactive. The same measure for `CCCOC(=O)c1cc(-c2ccc(C=O)o2)ccc1Cl`: “inactive”. With `O=C(NNC(=O)C12CC3CC(CC(C3)C1)C2)c1cnccn1`, the call was inactive. The same measure for `O=C(COC(=O)CC12CC3CC(CC(C3)C1)C2)Nc1cccnc1Cl`: “inactive”.

Turning to `O=C(NC(=S)Nn1cnc2c(cnn2-c2ccccc2)c1=O)c1ccccc1`, the call was inactive.

`CCC(C)c1ccc(O)c(/C=N/O)c1` (configuration not stated): the outcome was inactive. Then `CCOc1cccc2cc(C(=O)NCc3ccccc3)c(=N)oc12`, with “inactive”; and `O=C(CCC1CCCCC1)NCc1ccc(F)cc1`, with “inactive”.

As for `CSc1ccccc1C(=O)NCc1ccc(S(N)(=O)=O)cc1`, the result was inactive. For the compound `C/C(=N\NC(=O)c1ccc(CN2CCc3ccccc3C2)cc1)c1ccccc1O`, the compound was called inactive. In the case of `O=C(Cc1ccc(F)cc1)Nc1ccc(Cl)cn1`, the result was inactive. The same measure for `O=C(c1ccco1)N1CCN(c2ccc(F)cc2)CC1`: “inactive”. In the case of `O=C(NCCC1CCCC1)c1cccs1`, the outcome was inactive.

Consider `CC(=O)N1CCC(=NNC(=O)c2cccs2)CC1`, for which the compound was classed as inactive. Consider `N/C(=N\OC(=O)CC1CCCCC1)c1ccncc1`, for which the outcome was inactive.

For `O=C(COC(=O)CC1CCCC1)Nc1ccc(OC(F)F)cc1`, the result was inactive. Then `O=C(COC(=O)C1CCCCC1)Nc1ccccc1OC(F)F`, with “inactive”; and `Cc1ccc(CO/N=C/c2c(O)cc(C)oc2=O)cc1`, with “inactive”; and `O=C(Nc1ccccc1F)c1ccc(Br)o1`, with “inactive”. The same measure for `Cc1ccc(CCC(=O)Nc2ccccc2F)s1`: “inactive”; for `NC(=O)C1CCN(C2CC(=O)NC2=O)CC1` (configuration not stated): “inactive”. `COc1ccc(OCCSc2nnc(Cc3cccc4ccccc34)n2N)cc1`: the outcome was inactive. The same measure for `N/C(=N\OC(=O)c1cccs1)c1ccccc1`: “inactive”; for `CC1(C)CC(=O)C(C2NCCc3ccccc32)=C(O)C1` (configuration not stated): “inactive”. Then `O=C(Nc1ccccc1F)c1ccc(CSc2ccccc2)o1`, with “inactive”.

Regarding `Cc1cc(C(=O)NNc2cc(Cl)ccc2Cl)no1`, the result was inactive. Then `CCCc1cc(C(=O)Nc2cccc(C(C)=O)c2)no1`, with “inactive”; and `O=C(CN1CCC(Cc2ccccc2)CC1)NC(=O)NC1CCCCC1`, with “inactive”; and `CC(C)[C@H]1CN=C2N(C[C@H](C)NC(=O)CCC3CCCCC3)[C@H](Cc3ccc(O)cc3)CN21`, with “inactive”. Then `CCCC(=O)N1CCC(Cc2ccccc2)CC1`, with “inactive”; and `C[C@@H]1CN=C2N(CCNC(=O)CCC3CCCCC3)[C@H](Cc3ccc(O)cc3)CN21`, with “inactive”. Then `COc1cc(C=O)ccc1OCCCCOc1ccccc1[N+](=O)[O-]`, with “inactive”; and `CCc1ccc(C2=C/C(=C/c3cccnc3)C(=O)O2)cc1`, with “inactive”; and `C/C(=N\Nc1ccc(Cl)cc1)c1c(O)cc(C)oc1=O`, with “inactive”. With `CN(C)c1ccc(NC(=O)COC(=O)c2cc(Cl)ccc2[N+](=O)[O-])cc1`, the compound was classed as inactive. `O=C(Nc1cccc(Cl)c1)C1COc2ccccc2O1` (configuration not stated): the call was inactive. Then `O=C(Nc1cccc([N+](=O)[O-])c1)C1COc2ccccc2O1` (configuration not stated), with “inactive”; and `CC(C)NC(=O)C1COc2ccccc2O1` (configuration not stated), with “inactive”; and `O=C(Nc1ccc(Cl)cn1)C1COc2ccccc2O1` (configuration not stated), with “inactive”. The same measure for `O=C(Nc1ccc([N+](=O)[O-])cc1)C1COc2ccccc2O1` (configuration not stated): “inactive”. The same measure for `Cn1cccc1/C=N\NC(=O)C1COc2ccccc2O1` (configuration not stated): “inactive”; for `COc1ccc2c([N+](=O)[O-])c(N3CCCC3)[nH]c2c1`: “inactive”; for `COc1ccc(NC(=O)COc2ccccc2)cc1Cl`: “inactive”. Regarding `COC(=O)c1cccc(NC(=O)COc2cccc([N+](=O)[O-])c2)c1`, the compound was classed as inactive. With `CN(C)S(=O)(=O)Oc1ccc(C(=O)Nc2cccc(C(F)(F)F)c2)cc1`, the compound was called inactive.

On to `C=C(C)C1Cc2cc3ccc(=O)oc3cc2O1` (configuration not stated), for which the outcome was inactive. The same measure for `COCCNC(=O)CC(=O)N/N=C/c1cccc(C(=O)OC)c1`: “inactive”; for `O=C(COC(=O)CCC(=O)c1ccc(F)cc1)Nc1ccccc1`: “inactive”; for `O=C(CCc1c[nH]c2ccccc12)Nc1ncccc1O`: “inactive”. The same measure for `COc1cccc(NC(=O)COC(=O)Cc2ccc(Br)cc2)c1`: “inactive”.

Regarding `CC(=O)c1ccc(NC(=O)C(Cc2ccccc2)n2cccc2)cc1` (configuration not stated), the result was inactive. Then `Cc1cc(C(=O)NNc2ccc(Cl)cc2)no1`, with “inactive”; and `Cc1ccc(CSCCNC(=O)c2cccc([N+](=O)[O-])c2)cc1`, with “inactive”; and `COc1ccc(NC(=O)c2cc([N+](=O)[O-])ccc2O)cc1`, with “inactive”.

For `COc1ccc([C@@]2(O)c3c(ccc(CC=C(C)C)c3O)NC(=O)[C@@H]2OC)cc1`, the result was inactive. Then `CN1/C(=C\C=N\NC(=O)c2cccnc2)C(C)(C)c2ccccc21`, with “inactive”.

With `C/C(CC(=O)Nc1ccc(C)c(Cl)c1)=N\NC(=O)c1ccco1`, the result was inactive.

For `CCc1cccc(OCCCn2ccnc2)c1`, the result was inactive.

As for `O=Cc1ccc(OC2OCCOC2Oc2ccc(C=O)cc2)cc1` (configuration not stated), the compound was called inactive. The same measure for `O=C(c1ccccc1[N+](=O)[O-])N1N=C(c2ccccc2)CC1(O)C(F)(F)F` (configuration not stated): “inactive”; for `CC1=NN(C(=O)c2cc(C)nn2C)C(O)(C(F)(F)F)C1` (configuration not stated): “inactive”; for `CC1=NN(C(=O)c2ccc(Cn3nc(C)c(Br)c3C)cc2)C(O)(C(F)(F)F)C1` (configuration not stated): “inactive”. Then `CC1=NN(C(=O)c2ccoc2C)C(O)(C(F)(F)F)C1` (configuration not stated), with “inactive”; and `Cc1cc(C)cc(NC(=O)COC(=O)CC2CCCC2)c1`, with “inactive”; and `O=C(CC1CCCCC1)NCc1ccccc1`, with “inactive”. In the case of `Cc1cc(Cl)ccc1NNC(=O)c1cccs1`, the call was inactive.

As to `CCN1CCN(Cc2cc(C(C)(C)C)c(O)c(C(C)(C)C)c2)CC1`, the compound was classed as inactive. Consider `COc1cc(CNCCNC(=O)c2nonc2N)ccc1OCc1ccc(Cl)cc1`, for which the result was inactive. `O=C(NNc1ccc([N+](=O)[O-])cc1)C1CC1c1ccccc1` (configuration not stated): the compound was classed as inactive.

As to `CCOc1ccc(Cn2c(=O)oc3ccccc32)cc1`, the compound was classed as inactive. Then `Cc1cccc(OCC(O)Cn2c(=N)n(Cc3ccccc3)c3ccccc32)c1` (configuration not stated), with “inactive”; and `Cc1ccc(C(=O)N2N=C(CC(C)C)CC2(O)C(F)(F)F)o1` (configuration not stated), with “inactive”; and `CCSc1nsc(NC(=O)Nc2ccc(F)cc2F)n1`, with “inactive”.

As for `O=C(C/C=N\OCc1ccc([N+](=O)[O-])cc1)Nc1ccc(Br)cc1`, the outcome was inactive.

`C=CCc1ccc2oc(C(=O)OCC)cc(=O)c2c1O`: the compound was classed as inactive. Regarding `CCC1(O)CC(c2ccccc2)=NN1C(=O)c1ccccc1F` (configuration not stated), the result was inactive. With `COc1ccc(/C=N/NC(=O)C(=O)NCc2cccnc2)cc1OC`, the compound was classed as inactive.

For `O=Cc1ccnc(-c2ccc(OC(=O)c3ccco3)cc2)n1`, the result was inactive.

As to `COc1cc(/C=N/Nc2ccc(Cl)c(C(=O)O)c2)ccc1OC(=O)c1cccs1`, the call was inactive.
